# Test results taken from PubChem BioAssay (EPA / NIEHS).
# Active and inactive are the calls of the source. How the source made its calls: active means hit-call score of the fitted dose curve at least 0.9, where 1 is the maximum; inconclusive means response in the unintended direction; inactive means score below 0.9.
# Target: Estrogen receptor (Homo sapiens) (UniProt P03372)
# Assay: OT_ERa_GFPERaERE_0120: Odyssey Thera (OT) 2-hour HeLa Transcription Induction Assay for Estrogen Receptor (AID 2283382)
# Description: OT_ERa_GFPERaERE_0120 is a cell-based, single-readout assay that uses HeLa, a human cervix cell line, with measurements taken at 2 hours after chemical dosing in a 384-well plate.OT_ERa_GFPERaERE_0120 is one of one assay component(s) measured or calculated from the OT_ERa_GFPERaERE_0120 assay. It is designed to make measurements of fluorescent protein induction, a form of inducible reporter, as detected with optical microscopy: fluorescence microscopy signals by Microscopy technology.Data from the assay component OT_ERa_GFPERaERE_0120 was analyzed into 1 assay endpoint. This assay endpoint, OT_ERa_EREGFP_0120, was analyzed in the positive analysis fitting direction relative to DMSO as the negative control and baseline of activity. Using a type of inducible reporter, measures of receptor for gain-of-signal activity can be used to understand the reporter gene at the pathway-level as they relate to the gene ESR1. Furthermore, this assay endpoint can be referred to as a primary readout, because the performed assay has only produced 1 assay endpoint. To generalize the intended target to other relatable targets, this assay endpoint is annotated to the nuclear receptor intended target family, where the subfamily is steroidal.
# All assay endpoints are quantified using high content image analysis algorithms.
# Chain of Estrogen receptor (Homo sapiens) (P03372 whole entry, looked up): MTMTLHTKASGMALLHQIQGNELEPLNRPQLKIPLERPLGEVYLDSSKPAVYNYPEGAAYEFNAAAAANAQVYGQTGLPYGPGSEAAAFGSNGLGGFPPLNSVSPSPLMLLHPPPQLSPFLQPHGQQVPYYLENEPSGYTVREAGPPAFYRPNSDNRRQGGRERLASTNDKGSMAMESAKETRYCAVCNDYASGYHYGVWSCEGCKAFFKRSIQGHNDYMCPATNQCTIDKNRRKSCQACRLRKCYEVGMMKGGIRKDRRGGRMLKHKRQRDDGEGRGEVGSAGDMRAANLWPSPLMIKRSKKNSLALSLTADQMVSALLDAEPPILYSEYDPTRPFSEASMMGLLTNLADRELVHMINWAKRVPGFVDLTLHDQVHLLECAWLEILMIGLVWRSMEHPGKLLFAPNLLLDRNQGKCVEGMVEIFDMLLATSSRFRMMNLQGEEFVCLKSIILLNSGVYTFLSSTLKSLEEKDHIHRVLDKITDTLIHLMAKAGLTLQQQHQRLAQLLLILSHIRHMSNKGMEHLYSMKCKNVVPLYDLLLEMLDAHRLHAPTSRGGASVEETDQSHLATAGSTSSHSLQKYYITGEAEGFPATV
Structure (SMILES),outcome,AC50
CCCCc1ccc(N)cc1,inactive,–
CN(C)CCCN,inactive,–
C=C(C)C(=O)O,inactive,–
CC(=O)OCCOC(C)=O,inactive,–
CCC/C=C/C=O,inactive,–
O=C1c2ccccc2C(=O)N1SC1CCCCC1,–,36.3 µM (active)
CC(=O)C=CC1=C(C)CCCC1(C)C,inactive,–
NCCCN1CCOCC1,inactive,–
CC1COc2ccccc2N1C(=O)C(Cl)Cl (configuration not stated),inactive,–
Cc1ccc(S)cc1,inactive,–
OCCOCCOCCOCCO,inactive,–
CCCCOCCOCCOCCOCCO,inactive,–
OCCN1CCNCC1,inactive,–
CC(C)(C)C(=O)c1ccccc1,inactive,–
c1ccc(CCCc2ccccn2)cc1,inactive,–
CCCCCCCCCCCCCC(=O)O,inactive,–
CCCCCCCCCC=O,inactive,–
BrC1CCC(Br)C(Br)CCC(Br)C(Br)CCC1Br (configuration not stated),inactive,–
NC(=O)Nc1ccc(Cl)cc1,inactive,–
CCN(CC)c1ccc2c(-c3ccccc3C(=O)O)c3ccc(=[N+](CC)CC)cc-3oc2c1,inactive,–
CCCCCCCCCCCCCCCC(=O)OC[C@H](O)[C@H]1OC(=O)C(O)=C1O,inactive,–
CC(C)(N)CO,inactive,–
CC(=O)OCCC(C)CC(C)(C)C (configuration not stated),inactive,–
CC(C)c1cccc(O)c1,inactive,–
CCCCCCCCC=O,inactive,–
CCCCCCCCC,inactive,–
O=Nc1ccc(Nc2ccccc2)cc1,–,28.2 µM (active)
